Assay results published in PubChem BioAssay.
Records with an inconclusive call do not appear. Activity calls are given as the source filed them.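 How the source made its calls, unless noted: active means percent response above 42, roughly 3 SD of non-fluorescent test compounds; inactive means the rest.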

Legend:
[1] = rapamycin-like changes in RPL19A-GFP expression – cell-based, S. cerevisiae, multiplex flow cytometry, primary screen (AID 1862; in the data active means percent of DMSO control GFP below about 86%;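 further: lower values mimic rapamycin by blocking the RPL19A rise seen in DMSO cells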); details: S. cerevisiae RPL19A-GFP strain, flow cytometry fluorescence, 3 h; at 10 µM; stronger effect = lower value
[2] = TOR pathway GLN3 branch reporter MEP2-GFP changes – S. cerevisiae, multiplex flow cytometry, primary screen (AID 1867;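 active means GFP response, as percent of the DMSO control, above the screen-wide mean plus 3 SD, about 139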;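 further: median GFP channel fluorescence of barcode-gated MEP2-GFP cells measured by flow cytometry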); details: S. cerevisiae MEP2-GFP strain, 3 h, at 10 µM, stronger effect = higher value, 100% means same as DMSO wells
[3] = TOR pathway RTG branch CIT2 reporter changes – S. cerevisiae, GFP fusion, multiplex flow cytometry, primary screen (AID 1870;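 active means percent response above a set limit, the screen-wide mean plus 3 SD, cut at about 130% in these data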;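 further: barcoded CIT2-GFP strain pooled with four other GFP strains with rapamycin as positive control; median GFP fluorescence per well over plate mean of DMSO wells so 100% = DMSO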); details: S. cerevisiae CIT2-GFP expression, 3 h, at 10 µM, stronger effect = higher value
[4] = TOR pathway LAP4-GFP level changes – S. cerevisiae, multiplex flow cytometry, primary screen (AID 1873;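 active means GFP signal, as percent of the solvent control, above the screen mean plus 3 SD, about 149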); details: S. cerevisiae LAP4-GFP expression, 3 h, at 10 µM, stronger effect = higher value
[5] = yeast AGP1-GFP level changes, GLN3 branch – cell-based, multiplex flow cytometry, S. cerevisiae, primary screen (AID 1887;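 active means GFP signal above the screen-wide mean plus 3 SD, that is over about 124.5% of the solvent control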;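 further: AGP1-GFP fusion strain of S. cerevisiae within a five-strain barcoded multiplex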); details: 3 h, at 10 µM, stronger effect = higher value
[6] = reduced mouse 2C T cell binding to pMHC/ICAM-1 vesicles – MLPCN validation set, flow cytometry, LFA-1/ICAM-1 modulator project, pilot screen (AID 2523;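 active means response below a set limit, under 55% cells CD8-positive and vesicle-bound, and CD8 cells' 90th-percentile brightness under 279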;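 on vesicle binding response: mean PE anti-B7-1 fluorescence of CD8+ cells relative to row control; 100% = QL9-loaded vesicles with DMSO vehicle in the same plate row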); details: 2C mouse CD8+ T cells, at 7 µM, stronger effect = lower value; double positive events: measured here: CD8+/vesicle+ event percentage
[7] = molecular target: Integrin beta-1 (Homo sapiens) + Integrin alpha-4 (Homo sapiens) (UniProt P13612+P05556); assay: alpha4beta1 integrin LIBS antibody binding reduction – U937 cells, HUTS-21 mAb, flow cytometry, validation set, VLA-4 allosteric modulator project, pilot screen (AID 2674;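 active means inhibition above 50%, about 3 SD of the validation set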;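 further: antibody binding induced by the VLA-4 ligand LDV present at three times its Kd; 0% = LDV ligand with antibody and no compound and 100% = antibody without LDV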); details: HUTS-21 LIBS mAb binding, at 6.7 µM, stronger effect = higher value, binding induced by LDV ligand
Sequence of Integrin beta-1 (Homo sapiens) + Integrin alpha-4 (Homo sapiens) (P05556 whole entry, looked up): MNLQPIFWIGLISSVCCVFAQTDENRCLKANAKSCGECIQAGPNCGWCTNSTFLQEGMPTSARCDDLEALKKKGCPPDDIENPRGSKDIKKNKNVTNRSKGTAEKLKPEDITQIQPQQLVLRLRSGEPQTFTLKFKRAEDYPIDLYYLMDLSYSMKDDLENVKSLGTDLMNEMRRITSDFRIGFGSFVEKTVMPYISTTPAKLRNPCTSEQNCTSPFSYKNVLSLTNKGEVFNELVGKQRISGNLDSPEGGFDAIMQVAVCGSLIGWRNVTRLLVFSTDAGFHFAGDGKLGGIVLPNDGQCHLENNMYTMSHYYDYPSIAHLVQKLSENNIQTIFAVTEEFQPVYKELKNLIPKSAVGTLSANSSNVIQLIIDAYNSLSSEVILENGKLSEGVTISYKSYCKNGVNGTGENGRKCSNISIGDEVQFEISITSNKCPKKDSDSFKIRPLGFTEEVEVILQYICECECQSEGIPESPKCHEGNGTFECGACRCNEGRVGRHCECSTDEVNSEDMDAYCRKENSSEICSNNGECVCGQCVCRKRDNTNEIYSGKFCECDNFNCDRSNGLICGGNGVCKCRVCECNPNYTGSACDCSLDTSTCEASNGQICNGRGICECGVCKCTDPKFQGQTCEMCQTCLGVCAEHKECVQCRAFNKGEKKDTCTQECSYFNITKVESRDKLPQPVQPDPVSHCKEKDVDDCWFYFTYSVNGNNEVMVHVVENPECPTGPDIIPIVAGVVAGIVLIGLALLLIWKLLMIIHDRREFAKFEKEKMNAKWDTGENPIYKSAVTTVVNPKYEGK
Sequence of Integrin beta-1 (Homo sapiens) + Integrin alpha-4 (Homo sapiens) (P13612 whole entry, looked up): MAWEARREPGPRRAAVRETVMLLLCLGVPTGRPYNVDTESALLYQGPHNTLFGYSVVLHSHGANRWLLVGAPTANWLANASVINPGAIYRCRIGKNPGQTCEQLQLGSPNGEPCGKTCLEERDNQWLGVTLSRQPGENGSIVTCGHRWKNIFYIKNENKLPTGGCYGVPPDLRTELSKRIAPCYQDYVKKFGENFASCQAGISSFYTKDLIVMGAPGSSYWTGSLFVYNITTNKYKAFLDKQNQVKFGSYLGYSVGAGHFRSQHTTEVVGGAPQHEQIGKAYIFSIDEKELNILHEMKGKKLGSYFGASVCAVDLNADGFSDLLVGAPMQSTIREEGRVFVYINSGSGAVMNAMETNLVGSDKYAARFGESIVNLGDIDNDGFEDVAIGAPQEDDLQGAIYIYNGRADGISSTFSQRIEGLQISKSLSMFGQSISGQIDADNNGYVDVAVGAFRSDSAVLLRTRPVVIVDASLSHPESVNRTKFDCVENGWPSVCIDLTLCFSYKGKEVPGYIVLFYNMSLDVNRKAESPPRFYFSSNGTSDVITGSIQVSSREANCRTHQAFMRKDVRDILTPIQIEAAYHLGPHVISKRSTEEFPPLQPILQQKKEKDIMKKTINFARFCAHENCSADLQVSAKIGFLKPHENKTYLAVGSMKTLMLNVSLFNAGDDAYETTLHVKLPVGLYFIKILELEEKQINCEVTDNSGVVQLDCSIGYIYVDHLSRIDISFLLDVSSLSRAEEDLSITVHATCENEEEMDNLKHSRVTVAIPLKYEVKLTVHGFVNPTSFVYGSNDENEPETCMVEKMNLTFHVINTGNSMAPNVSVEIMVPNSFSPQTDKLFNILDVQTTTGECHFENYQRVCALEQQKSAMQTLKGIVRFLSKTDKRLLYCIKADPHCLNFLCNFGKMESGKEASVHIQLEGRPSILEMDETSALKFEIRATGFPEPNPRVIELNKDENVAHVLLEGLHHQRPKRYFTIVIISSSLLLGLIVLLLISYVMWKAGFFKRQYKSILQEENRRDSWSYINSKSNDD

[8] = calorie-restriction mimetic ROS inhibitors, yeast – validation compound set, pilot screen (AID 2706;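 active means superoxide response below 65% of plate, a cut near 3 SD across the whole screen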;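 further: yeast exposed to compound for one week at 30 degrees C before staining; 100% = mean of all compound wells on the same plate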); details: S. cerevisiae aging, superoxide DHE fluorescence; at 10 µM; stronger effect = lower value
[9] = molecular target: Beta-adrenergic receptor kinase 1 (Homo sapiens) (UniProt P25098); assay: GRK2 binders displacing RNA aptamer, biochemical, validation, human GRK2, bead flow cytometry (AID 488806;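 active means aptamer binding inhibition above 30%, about 3 SD of noise from non-fluorescent compounds; inactive means inhibition at or below 30%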); details: bead-bound GRK2, FAM-aptamer displacement, at 10 µM, stronger effect = higher value
Sequence of Beta-adrenergic receptor kinase 1 (Homo sapiens) (P25098 whole entry, looked up): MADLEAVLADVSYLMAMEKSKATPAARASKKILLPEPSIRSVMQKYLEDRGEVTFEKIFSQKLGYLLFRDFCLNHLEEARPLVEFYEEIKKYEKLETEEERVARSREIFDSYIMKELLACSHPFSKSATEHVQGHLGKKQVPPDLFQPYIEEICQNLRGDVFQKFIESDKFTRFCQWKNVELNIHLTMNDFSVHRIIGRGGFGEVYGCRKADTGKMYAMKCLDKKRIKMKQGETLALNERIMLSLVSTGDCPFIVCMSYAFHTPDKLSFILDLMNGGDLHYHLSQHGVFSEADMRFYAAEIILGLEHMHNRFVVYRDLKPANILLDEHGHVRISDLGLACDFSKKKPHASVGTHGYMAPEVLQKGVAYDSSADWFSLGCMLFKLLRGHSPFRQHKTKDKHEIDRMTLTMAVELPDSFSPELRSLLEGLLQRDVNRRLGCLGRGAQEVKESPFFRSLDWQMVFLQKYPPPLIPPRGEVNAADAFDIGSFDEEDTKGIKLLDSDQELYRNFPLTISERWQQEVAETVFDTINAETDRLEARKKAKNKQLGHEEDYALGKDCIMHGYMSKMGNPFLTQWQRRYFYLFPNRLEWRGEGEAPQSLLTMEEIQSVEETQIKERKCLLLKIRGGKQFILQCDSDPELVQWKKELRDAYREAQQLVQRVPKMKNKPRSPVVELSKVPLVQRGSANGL

[10] = molecular target: Beta-2 adrenergic receptor (Homo sapiens) (UniProt P07550); assay: agonist-induced loss of surface beta2AR – cell-based, FAP fluorogen, flow cytometry, validation set, pilot screen (AID 504459); details: Am2.2-beta2AR cells, at 10 µM, stronger effect = higher value;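 further: agonist-driven loss of surface beta2AR via internalization measured by FAP dye flow cytometry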
Sequence of Beta-2 adrenergic receptor (Homo sapiens) (P07550 whole entry, looked up): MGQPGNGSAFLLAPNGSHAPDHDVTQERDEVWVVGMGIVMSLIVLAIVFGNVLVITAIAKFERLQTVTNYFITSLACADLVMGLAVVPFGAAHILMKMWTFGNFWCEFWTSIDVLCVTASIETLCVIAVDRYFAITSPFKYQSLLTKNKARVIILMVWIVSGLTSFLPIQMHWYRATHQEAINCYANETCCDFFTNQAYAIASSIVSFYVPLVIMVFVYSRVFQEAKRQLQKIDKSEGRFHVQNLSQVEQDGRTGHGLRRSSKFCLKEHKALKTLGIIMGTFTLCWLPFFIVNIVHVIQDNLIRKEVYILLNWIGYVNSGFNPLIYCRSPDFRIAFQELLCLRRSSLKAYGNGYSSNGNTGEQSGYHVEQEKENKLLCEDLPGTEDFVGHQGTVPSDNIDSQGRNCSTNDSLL

[11] = molecular target: AP-2 complex subunit beta (Homo sapiens) (UniProt P63010); assay: beta-arrestin/AP2 interaction blockers – biochemical, validation set, GST-AP2 beads, flow cytometry, pilot screen (AID 504541;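 active means inhibition above 54%, about 3 SD of non-fluorescent compounds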;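 further: AP2 carries R879A mutation and is captured from E. coli lysate; bead-bound FITC arrestin peptide fluorescence measuring arrestin peptide binding to AP2; 0% = DMSO wells and 100% = excess unlabeled arrestin peptide control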); details: FITC arrestin peptide, at 10 µM, stronger effect = higher value, AP2 beta2 appendage fragment, R879A mutant
Sequence of AP-2 complex subunit beta (Homo sapiens) (P63010 whole entry, looked up, the tested form may be a part, one chain of several): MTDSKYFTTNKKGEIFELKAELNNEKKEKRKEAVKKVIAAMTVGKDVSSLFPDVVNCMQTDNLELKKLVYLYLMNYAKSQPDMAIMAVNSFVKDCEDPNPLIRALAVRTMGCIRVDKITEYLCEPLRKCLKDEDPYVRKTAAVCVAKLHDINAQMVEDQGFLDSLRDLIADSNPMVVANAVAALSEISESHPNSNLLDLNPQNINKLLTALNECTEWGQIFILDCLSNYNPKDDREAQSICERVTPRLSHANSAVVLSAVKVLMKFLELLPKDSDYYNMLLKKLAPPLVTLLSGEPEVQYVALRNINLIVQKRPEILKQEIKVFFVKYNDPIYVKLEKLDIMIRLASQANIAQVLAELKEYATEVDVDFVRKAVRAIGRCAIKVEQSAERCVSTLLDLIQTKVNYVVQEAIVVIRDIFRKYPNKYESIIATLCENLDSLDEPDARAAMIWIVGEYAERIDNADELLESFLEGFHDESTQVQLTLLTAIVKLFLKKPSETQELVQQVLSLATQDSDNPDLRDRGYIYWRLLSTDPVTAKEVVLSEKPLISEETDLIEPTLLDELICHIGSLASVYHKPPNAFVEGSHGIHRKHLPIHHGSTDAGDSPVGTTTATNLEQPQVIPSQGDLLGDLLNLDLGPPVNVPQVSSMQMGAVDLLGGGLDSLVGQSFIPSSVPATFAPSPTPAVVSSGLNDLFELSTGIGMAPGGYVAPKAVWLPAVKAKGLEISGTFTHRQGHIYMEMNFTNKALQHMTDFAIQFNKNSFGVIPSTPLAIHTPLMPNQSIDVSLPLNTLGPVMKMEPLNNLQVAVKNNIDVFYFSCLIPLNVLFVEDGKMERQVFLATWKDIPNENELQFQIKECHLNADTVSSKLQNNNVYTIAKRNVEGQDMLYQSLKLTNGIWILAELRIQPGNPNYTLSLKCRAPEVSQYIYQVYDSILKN

[12] = cytosolic pH regulators acting via V-ATPase – S. cerevisiae, pHLuorin, HTS validation (AID 504600; in the data active means response above about 15%;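 further: plate controls were DMSO for no effect and reference compound for full effect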); details: V-ATPase proton transport, at 10 µM, stronger effect = higher value
[13] = tested on: anti-desmoglein-3 scFv antibody binding to human DSG3; assay: blockers of pathogenic pemphigus antibody–desmoglein-3 binding – biochemical, validation compound set, bead-based, flow cytometry, pilot screen (AID 588368;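 active means binding below the plate cutoff, the plate median minus 3 SD, with a reading above zero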;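 further: signal is the median channel fluorescence of bead-bound GFP antibody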); details: Protein G beads, DSG3-Fc, scFv-GFP binding, at 10 µM, stronger effect = lower value
[14] = Nile Red efflux blockade in pump-expressing yeast – validation compound set, multiplex, phenotypic, pilot screen (AID 588506;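 active means efflux inhibition above 0.42, the validation set average plus 4 SD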;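 further: Nile Red retained in cells so higher fluorescence means more efflux inhibition; 0 = negative control wells and 1 = enniatin B 25 µM full block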); details: S. cerevisiae pump-expressing triplex, Nile Red efflux flow cytometry; at 10 µM; stronger effect = higher value; the pumps come from Candida albicans
[15] = molecular target: ATP-binding cassette sub-family B member 6 (Homo sapiens) (UniProt Q9NP58); assay: blockers of ABCB6-driven porphyrin uptake – K562-ABCB6 cells, flow cytometry, validation set, pilot screen (AID 588550;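 active means inhibition above the screen-wide mean plus 3 SD, about 51%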;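 further: 0% = DMSO wells and 100% = benzethonium chloride 70 µM positive control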); details: K562-ABCB6 porphyrin accumulation, 1 h, at 10 µM, stronger effect = higher value
Sequence of ATP-binding cassette sub-family B member 6 (Homo sapiens) (Q9NP58 whole entry, looked up): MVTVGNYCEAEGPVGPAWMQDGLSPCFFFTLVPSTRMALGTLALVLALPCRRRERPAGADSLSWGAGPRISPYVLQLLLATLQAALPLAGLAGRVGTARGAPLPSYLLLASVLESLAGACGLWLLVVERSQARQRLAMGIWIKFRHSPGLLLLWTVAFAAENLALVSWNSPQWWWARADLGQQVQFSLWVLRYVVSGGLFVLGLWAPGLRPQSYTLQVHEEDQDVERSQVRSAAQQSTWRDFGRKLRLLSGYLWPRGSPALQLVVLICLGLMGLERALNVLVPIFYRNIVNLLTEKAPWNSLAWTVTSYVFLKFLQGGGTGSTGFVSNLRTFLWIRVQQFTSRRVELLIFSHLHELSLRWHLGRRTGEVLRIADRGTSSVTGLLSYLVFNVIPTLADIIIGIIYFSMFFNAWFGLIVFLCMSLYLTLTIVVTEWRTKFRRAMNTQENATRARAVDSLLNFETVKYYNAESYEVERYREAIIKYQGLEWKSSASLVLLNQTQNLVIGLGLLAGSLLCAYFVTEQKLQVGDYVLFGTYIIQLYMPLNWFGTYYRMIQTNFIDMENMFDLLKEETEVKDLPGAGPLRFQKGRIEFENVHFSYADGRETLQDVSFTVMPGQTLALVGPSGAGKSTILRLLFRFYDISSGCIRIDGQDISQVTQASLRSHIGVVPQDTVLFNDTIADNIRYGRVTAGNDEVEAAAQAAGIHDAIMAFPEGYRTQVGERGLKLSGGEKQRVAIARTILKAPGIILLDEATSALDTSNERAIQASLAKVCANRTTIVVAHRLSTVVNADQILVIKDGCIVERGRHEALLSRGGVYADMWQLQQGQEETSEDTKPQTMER

[16] = AML differentiation inducers, ER-HoxA9 marrow cells – cell-based, GFP/MAC1 double positive, flow cytometry, validation set, primary screen (AID 588685;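 active means differentiation response of at least 50%, scaled between solvent and reference control, from cells with both markers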;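 further: compound exposure lasts four days before antibody staining and flow analysis; 0% = DMSO wells and 100% = 5 µM fulvestrant positive control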); details: stronger effect = higher value, normalized: vehicle 0, fulvestrant 100

SMILES | percent of DMSO control GFP [1] | GFP response vs DMSO [2] | percent response of DMSO control [3] | GFP response vs DMSO [4] | GFP response, % of DMSO [5] | double positive events [6] [%] | vesicle binding response [6] | inhibition [7] | superoxide response (% of plate) [8] | aptamer binding inhibition [9] | response [10] | inhibition [11] | response [12] | binding (% of control) [13] | efflux inhibition (fraction of control) [14] | inhibition [15] | differentiation response [16]
CCCCOc1ccc(C(=O)CCN2CCCCC2)cc1 | 109% (inactive) | 96.6% (inactive) | 97.6% (inactive) | 126% (inactive) | 78.8% (inactive) | 58.1 | 108% (inactive) | -9.13% (inactive) | 83.9% (inactive) | -1% (inactive) | 26.6% (inactive) | -10.4% (inactive) | 7.43% (inactive) | 104% (inactive) | 0.11 (inactive) | 7% (inactive) | 4.2% (inactive)
COc1ccc(OCc2cccc(C(=O)NN)c2)cc1 | 94.8% (inactive) | 97.4% (inactive) | 105% (inactive) | 98.2% (inactive) | 86.3% (inactive) | 59.7 | 167% (inactive) | -8.62% (inactive) | 98.7% (inactive) | 8% (inactive) | 11.1% (inactive) | -3.59% (inactive) | -1.43% (inactive) | 103% (inactive) | -0.28 (inactive) | 3% (inactive) | -13.6% (inactive)
Cc1cc(=O)c2c(O)c(O)ccc2o1 | 102% (inactive) | 107% (inactive) | 98.9% (inactive) | 90.7% (inactive) | 101% (inactive) | 60.3 | 30% (inactive) | -7.72% (inactive) | 105% (inactive) | -4% (inactive) | 5.76% (inactive) | -12.7% (inactive) | -0.09% (inactive) | 98.5% (inactive) | -0.07 (inactive) | 7% (inactive) | 9.04% (inactive)
CC(=O)Oc1c2occc2cc2ccc(=O)oc12 | 98.4% (inactive) | 103% (inactive) | 87.2% (inactive) | 114% (inactive) | 98.9% (inactive) | 57.9 | 140% (inactive) | -11.3% (inactive) | 101% (inactive) | 3% (inactive) | 9.55% (inactive) | 7.26% (inactive) | -2.03% (inactive) | 101% (inactive) | 0.51 (active) | 8% (inactive) | 10.4% (inactive)
COc1ccc(OC(C)C(=O)Nc2ccccc2F)cc1 (stereo unspecified) | 102% (inactive) | 99.7% (inactive) | 102% (inactive) | 108% (inactive) | 99.3% (inactive) | 58.4 | 151% (inactive) | 25.7% (inactive) | 90.6% (inactive) | 0% (inactive) | 6.77% (inactive) | -5.67% (inactive) | 0.03% (inactive) | 104% (inactive) | -0.15 (inactive) | 8% (inactive) | -6.03% (inactive)
COc1ccc2cc(C3(C)NC(=O)NC3=O)ccc2c1 (stereo unspecified) | 95.8% (inactive) | 116% (inactive) | 87.2% (inactive) | 117% (inactive) | 99.7% (inactive) | 60.5 | 147% (inactive) | -9.98% (inactive) | 104% (inactive) | 2% (inactive) | 2.16% (inactive) | -3.7% (inactive) | -5.94% (inactive) | 99.7% (inactive) | -0.06 (inactive) | 8% (inactive) | 7.2% (inactive)
CC(C)=CCCC1=CCC2C(=O)NNC(=O)C2C1 (stereo unspecified) | 98.8% (inactive) | 101% (inactive) | 110% (inactive) | 99.9% (inactive) | 99.5% (inactive) | 50.6 | 61.5% (active) | -3.16% (inactive) | 104% (inactive) | 3% (inactive) | -19.2% (inactive) | -0.62% (inactive) | 51.2% (active) | 103% (inactive) | -0.1 (inactive) | 4% (inactive) | -10.4% (inactive)
COc1cc(OC)cc(C(C)=O)c1 | 96% (inactive) | 91.8% (inactive) | 95.1% (inactive) | 99.5% (inactive) | 104% (inactive) | 68.7 | 149% (inactive) | 14.2% (inactive) | 94.5% (inactive) | 9% (inactive) | -14.6% (inactive) | -2.85% (inactive) | -2.23% (inactive) | 81.3% (inactive) | 0 (inactive) | 5% (inactive) | -6.96% (inactive)
COc1ccc(-c2nnc(-c3cc4c(ccc5ccccc54)oc3=O)o2)cc1 | 101% (inactive) | 93% (inactive) | 96.7% (inactive) | 89.7% (inactive) | 98% (inactive) | 61 | 244% (inactive) | -20.9% (inactive) | 75.6% (inactive) | -1% (inactive) | 50.8% (active) | 6.88% (inactive) | 1% (inactive) | 97.2% (inactive) | 0.08 (inactive) | 0% (inactive) | -0.8% (inactive)
c1ccc(CC2=NCCN2)cc1 | 104% (inactive) | 107% (inactive) | 100% (inactive) | 103% (inactive) | 102% (inactive) | 61.8 | 181% (inactive) | 0% (inactive) | 101% (inactive) | -2% (inactive) | -7.37% (inactive) | -16.6% (inactive) | 1.43% (inactive) | 98% (inactive) | -0.07 (inactive) | -5% (inactive) | 14.9% (inactive)
Cc1cc(C)c(NC(=O)NC(=O)C(Cl)(Cl)Cl)c(C)c1 | 103% (inactive) | 97.2% (inactive) | 101% (inactive) | 90.7% (inactive) | 94.2% (inactive) | 62.2 | 464% (inactive) | 13% (inactive) | 97.8% (inactive) | 4% (inactive) | -6.36% (inactive) | -8.2% (inactive) | 13.6% (inactive) | 96.9% (inactive) | -0.04 (inactive) | -19% (inactive) | 0.24% (inactive)
CC1=CC(=O)c2ccccc2C1=O | 101% (inactive) | 104% (inactive) | 94.5% (inactive) | 94.8% (inactive) | 91.1% (inactive) | 60.8 | 105% (inactive) | -5.11% (inactive) | 108% (inactive) | 1% (inactive) | 22.2% (inactive) | -9.12% (inactive) | 1.78% (inactive) | 102% (inactive) | -0.21 (inactive) | 1% (inactive) | 14.4% (inactive)
CC(=O)Oc1ccc(C(c2ccc(OC(C)=O)cc2)c2ccccn2)cc1 | 98.9% (inactive) | 104% (inactive) | 99.6% (inactive) | 125% (inactive) | 117% (inactive) | 63.6 | 203% (inactive) | -42% (inactive) | 105% (inactive) | 4% (inactive) | -25.8% (inactive) | -3.7% (inactive) | -1.07% (inactive) | 106% (inactive) | 0.08 (inactive) | 6% (inactive) | -7.94% (inactive)
CCC(=O)c1ccc(OCc2ccc(C(=O)OC)cc2)cc1 | 104% (inactive) | 104% (inactive) | 106% (inactive) | 112% (inactive) | 98.6% (inactive) | 54.8 | 127% (inactive) | 4.27% (inactive) | 90.3% (inactive) | -1% (inactive) | 4.9% (inactive) | 10.4% (inactive) | 23.8% (active) | 96.4% (inactive) | -0.045 (inactive) | 10% (inactive) | -23.6% (inactive)
c1cnc(N2CCN(Cc3ccc4c(c3)OCO4)CC2)nc1 | 101% (inactive) | 101% (inactive) | 102% (inactive) | 97% (inactive) | 103% (inactive) | 73.9 | 330% (inactive) | 2.93% (inactive) | 103% (inactive) | -1% (inactive) | 2.78% (inactive) | 2.85% (inactive) | 0.81% (inactive) | 105% (inactive) | 0.235 (inactive) | 2% (inactive) | -13.3% (inactive)
O=C(O)CCCCCCNC(=O)c1cncc(O)c1 | 104% (inactive) | 107% (inactive) | 105% (inactive) | 113% (inactive) | 115% (inactive) | 63.9 | 153% (inactive) | 13.4% (inactive) | 112% (inactive) | 7% (inactive) | -25.8% (inactive) | 12.7% (inactive) | -3.09% (inactive) | 97.3% (inactive) | 0 (inactive) | -5% (inactive) | -4% (inactive)
CCOc1ccc(C(=O)NC(C)C2COc3ccccc3O2)cc1 (stereo unspecified) | 99.5% (inactive) | 104% (inactive) | 95.7% (inactive) | 110% (inactive) | 106% (inactive) | 61.2 | 111% (inactive) | 7.4% (inactive) | 108% (inactive) | 6% (inactive) | -18% (inactive) | -0.3% (inactive) | -8.02% (inactive) | 106% (inactive) | -0.17 (inactive) | 1% (inactive) | 4.86% (inactive)
Cc1ccc(C(=O)Nc2ccccc2C(=O)NC(C(=O)O)C(C)C)cc1 (stereo unspecified) | 96.7% (inactive) | 109% (inactive) | 89.1% (inactive) | 115% (inactive) | 101% (inactive) | 57.3 | 175% (inactive) | -19.5% (inactive) | 116% (inactive) | 3% (inactive) | -2.49% (inactive) | 10.5% (inactive) | 0.12% (inactive) | 99.1% (inactive) | -0.06 (inactive) | 3% (inactive) | -13.6% (inactive)
